For some of these results: Measured potencies and affinities stand elsewhere.

Holding throughout (parameters): scale not given: direction of the effect not stated beside the values
The target of test [1] is Protein translocase subunit SecA (Escherichia coli (strain K12)) (UniProt P10408). Nature of the test: Assay to Identify E. coli SecA ATPase Inhibitors. The class given is functional. Particulars: 30 µM.
Test [2] has as its target T1, Ubiquitin-activating enzyme e1, putative (Leishmania donovani (strain BPK282A1)) (UniProt E9BSI1).
T1 sequence (whole entry): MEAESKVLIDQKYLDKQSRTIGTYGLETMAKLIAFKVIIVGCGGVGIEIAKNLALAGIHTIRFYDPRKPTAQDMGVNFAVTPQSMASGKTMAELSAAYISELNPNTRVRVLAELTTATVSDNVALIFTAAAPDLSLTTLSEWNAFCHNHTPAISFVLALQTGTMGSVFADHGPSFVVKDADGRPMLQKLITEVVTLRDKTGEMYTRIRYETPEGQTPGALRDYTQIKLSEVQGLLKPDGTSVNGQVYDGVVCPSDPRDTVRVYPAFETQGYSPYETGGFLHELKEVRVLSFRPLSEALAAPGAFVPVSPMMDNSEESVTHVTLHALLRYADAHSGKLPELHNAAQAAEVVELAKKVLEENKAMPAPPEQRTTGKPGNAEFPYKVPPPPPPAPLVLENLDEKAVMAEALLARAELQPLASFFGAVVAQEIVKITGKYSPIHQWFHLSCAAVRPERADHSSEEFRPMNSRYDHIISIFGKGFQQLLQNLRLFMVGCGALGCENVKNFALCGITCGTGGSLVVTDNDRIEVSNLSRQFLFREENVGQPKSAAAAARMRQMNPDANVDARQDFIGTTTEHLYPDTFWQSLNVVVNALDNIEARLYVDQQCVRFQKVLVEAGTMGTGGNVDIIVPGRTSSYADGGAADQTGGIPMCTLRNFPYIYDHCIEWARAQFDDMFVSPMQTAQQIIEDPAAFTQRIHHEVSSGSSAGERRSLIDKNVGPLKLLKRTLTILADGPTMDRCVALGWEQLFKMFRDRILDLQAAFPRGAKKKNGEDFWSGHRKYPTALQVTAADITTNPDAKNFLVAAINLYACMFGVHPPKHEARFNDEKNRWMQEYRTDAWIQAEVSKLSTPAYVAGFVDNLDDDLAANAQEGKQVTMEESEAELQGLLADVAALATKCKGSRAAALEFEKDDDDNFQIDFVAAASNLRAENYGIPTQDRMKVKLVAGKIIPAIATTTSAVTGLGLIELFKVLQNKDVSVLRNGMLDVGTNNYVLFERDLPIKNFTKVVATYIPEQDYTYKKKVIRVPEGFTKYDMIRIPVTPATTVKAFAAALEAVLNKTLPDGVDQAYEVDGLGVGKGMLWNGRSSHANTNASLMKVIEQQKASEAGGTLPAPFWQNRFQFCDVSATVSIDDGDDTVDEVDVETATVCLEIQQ
Nature of the test: Leishmania donovani Ubiquitin Activating Enzyme (LdE1). The conditions noted are these: 30 µM. It counts as functional.

The target of test [3] is AMP-activated protein kinase, AMPK (Homo sapiens) (UniProt P54646+O43741+P54619+Q9UGJ0+Q9Y478+Q13131+Q9UGI9). Nature of the test: AMP-dependent Kinase enzyme assay. An in vitro enzyme assay that detects ADP turnover that is directly proportional to AMPK activity. This uses naive AMPK that is activated during the assay with MK-8722. The class given is functional. The conditions noted are these: 30 µM.

The target of test [4] is Sialic acid-binding Ig-like lectin 9 (Homo sapiens) (UniProt Q9Y336). Nature of the test: Hs-Siglec9 ALPHAscreen SOP 20170721. Particulars: 10 µM. (In general: In Alpha technology, singlet oxygen from a donor bead excites a nearby acceptor bead.)
In the next test the test system is Trypanosoma cruzi. Nature of the test: Trypanosoma cruzi phosphomannomutase and mannose-1-phosphate guanylyltransferase assay. The class given is functional. Particulars: 10 µM.
In test [5] the target is T2, Arginase-2, mitochondrial (Homo sapiens) (UniProt P78540).
T2 sequence (whole entry): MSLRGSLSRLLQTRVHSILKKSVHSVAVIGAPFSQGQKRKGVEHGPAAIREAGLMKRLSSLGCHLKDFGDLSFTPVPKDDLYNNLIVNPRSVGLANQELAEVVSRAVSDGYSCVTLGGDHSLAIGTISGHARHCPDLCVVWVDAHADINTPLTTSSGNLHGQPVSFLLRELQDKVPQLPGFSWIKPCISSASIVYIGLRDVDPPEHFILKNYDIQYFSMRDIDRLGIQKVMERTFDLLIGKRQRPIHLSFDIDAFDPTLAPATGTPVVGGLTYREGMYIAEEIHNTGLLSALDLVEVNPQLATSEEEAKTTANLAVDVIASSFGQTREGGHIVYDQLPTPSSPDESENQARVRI
Nature of the test: in vitro enzyme assay to detect the production of urea directly proportional to the activity of Arginase II. Also: in the data most compounds retested in dose-response had high values. Particulars: 33.3 µM. The class given is functional.

The target of test [6] is T3, Proteasome subunit beta (Trypanosoma cruzi) (UniProt O96673).
T3 sequence (whole entry): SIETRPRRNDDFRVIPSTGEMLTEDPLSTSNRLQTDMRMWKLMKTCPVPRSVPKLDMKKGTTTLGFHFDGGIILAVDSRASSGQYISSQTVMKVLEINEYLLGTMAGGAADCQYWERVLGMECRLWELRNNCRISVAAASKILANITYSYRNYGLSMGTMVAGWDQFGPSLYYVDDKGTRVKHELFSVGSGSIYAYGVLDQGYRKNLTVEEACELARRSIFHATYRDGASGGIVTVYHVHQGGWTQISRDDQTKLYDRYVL
Nature of the test: Trypanosoma cruzi proteasome chymotrypsin-like activity (TcProtChymo) assay. Also: in the data most compounds retested in dose-response had high values. It counts as functional. The conditions noted are these: 9.37 µM.

The species named for the next test is Homo sapiens. Nature of the test: To identify inhibition of the IFN signalling (Jak-Stat) pathway via expression of an eGFP reporter gene under the control of an IFN-stimulated response element (ISRE) containing MxA promoter. It counts as functional. The conditions noted are these: 30 µM.
The target in test [7] is T4, Tyrosyl-tRNA synthetase, putative (Trypanosoma cruzi (strain CL Brener)) (UniProt Q4DSP6).
T4 sequence (whole entry): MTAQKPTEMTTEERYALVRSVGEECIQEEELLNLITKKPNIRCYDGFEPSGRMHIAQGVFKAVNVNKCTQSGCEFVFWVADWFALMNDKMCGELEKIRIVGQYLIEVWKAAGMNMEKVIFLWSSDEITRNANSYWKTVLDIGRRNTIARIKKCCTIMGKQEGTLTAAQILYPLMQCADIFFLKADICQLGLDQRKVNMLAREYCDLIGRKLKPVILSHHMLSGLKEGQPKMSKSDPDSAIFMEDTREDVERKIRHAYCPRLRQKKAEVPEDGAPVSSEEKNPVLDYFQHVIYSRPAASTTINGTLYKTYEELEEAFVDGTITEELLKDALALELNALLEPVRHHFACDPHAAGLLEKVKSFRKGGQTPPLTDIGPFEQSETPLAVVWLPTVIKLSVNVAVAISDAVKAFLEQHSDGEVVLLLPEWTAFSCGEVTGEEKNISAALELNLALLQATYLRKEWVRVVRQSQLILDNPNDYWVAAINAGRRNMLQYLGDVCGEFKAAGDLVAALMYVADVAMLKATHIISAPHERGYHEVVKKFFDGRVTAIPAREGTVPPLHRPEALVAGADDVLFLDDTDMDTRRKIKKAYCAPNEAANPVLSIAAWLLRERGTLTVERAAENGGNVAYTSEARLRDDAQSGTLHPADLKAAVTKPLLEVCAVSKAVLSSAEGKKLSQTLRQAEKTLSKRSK
Nature of the test: Trypanosoma cruzi tyrosyl tRNA synthetase (TcYRS) _High Tyrosine SOP. Also: in the data most compounds retested in dose-response had high values. The conditions noted are these: 30 µM. It counts as functional.

Test [8] addresses T4, Tyrosyl-tRNA synthetase, putative (Trypanosoma cruzi (strain CL Brener)). Nature of the test: Trypanosoma cruzi tyrosyl tRNA synthetase (TcYRS) SOP. Particulars: 30 µM. The class given is functional.
Test [9] has as its target Chromo domain-containing protein 1 (Saccharomyces cerevisiae (strain ATCC 204508 / S288c) (Baker's yeast)) (UniProt P32657). Nature of the test: ScCHD-1 Enzyme Inhibition Assay. Also: in the data most compounds retested in dose-response had high values. It counts as functional. Particulars: 30 µM.

Protein translocase subunit SecA (Escherichia coli (strain K12)), sequence (P10408 whole entry): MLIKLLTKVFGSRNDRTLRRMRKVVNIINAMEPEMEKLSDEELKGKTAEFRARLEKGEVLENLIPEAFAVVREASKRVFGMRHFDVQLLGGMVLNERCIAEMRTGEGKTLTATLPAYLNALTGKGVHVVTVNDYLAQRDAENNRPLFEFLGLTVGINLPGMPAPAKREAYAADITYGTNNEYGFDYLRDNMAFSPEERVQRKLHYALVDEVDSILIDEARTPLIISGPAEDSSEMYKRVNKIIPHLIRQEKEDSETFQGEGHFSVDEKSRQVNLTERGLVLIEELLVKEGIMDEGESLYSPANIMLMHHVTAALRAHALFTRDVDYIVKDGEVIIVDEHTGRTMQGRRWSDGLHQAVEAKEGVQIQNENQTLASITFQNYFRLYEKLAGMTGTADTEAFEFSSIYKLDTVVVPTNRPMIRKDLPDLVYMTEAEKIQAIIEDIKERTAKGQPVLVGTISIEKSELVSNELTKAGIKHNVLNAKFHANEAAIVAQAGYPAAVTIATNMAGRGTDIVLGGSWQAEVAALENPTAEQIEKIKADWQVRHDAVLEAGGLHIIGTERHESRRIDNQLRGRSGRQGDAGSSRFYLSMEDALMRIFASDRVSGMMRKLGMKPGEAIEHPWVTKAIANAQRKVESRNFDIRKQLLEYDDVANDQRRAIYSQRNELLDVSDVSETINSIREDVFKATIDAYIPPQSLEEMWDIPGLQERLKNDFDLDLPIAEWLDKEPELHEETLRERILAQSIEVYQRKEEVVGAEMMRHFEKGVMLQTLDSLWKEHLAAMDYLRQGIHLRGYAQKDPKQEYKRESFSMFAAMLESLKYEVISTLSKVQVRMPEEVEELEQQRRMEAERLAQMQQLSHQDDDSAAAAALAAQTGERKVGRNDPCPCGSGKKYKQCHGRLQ
Chromo domain-containing protein 1 (Saccharomyces cerevisiae (strain ATCC 204508 / S288c) (Baker's yeast)), sequence (P32657 whole entry, the tested form may be a part): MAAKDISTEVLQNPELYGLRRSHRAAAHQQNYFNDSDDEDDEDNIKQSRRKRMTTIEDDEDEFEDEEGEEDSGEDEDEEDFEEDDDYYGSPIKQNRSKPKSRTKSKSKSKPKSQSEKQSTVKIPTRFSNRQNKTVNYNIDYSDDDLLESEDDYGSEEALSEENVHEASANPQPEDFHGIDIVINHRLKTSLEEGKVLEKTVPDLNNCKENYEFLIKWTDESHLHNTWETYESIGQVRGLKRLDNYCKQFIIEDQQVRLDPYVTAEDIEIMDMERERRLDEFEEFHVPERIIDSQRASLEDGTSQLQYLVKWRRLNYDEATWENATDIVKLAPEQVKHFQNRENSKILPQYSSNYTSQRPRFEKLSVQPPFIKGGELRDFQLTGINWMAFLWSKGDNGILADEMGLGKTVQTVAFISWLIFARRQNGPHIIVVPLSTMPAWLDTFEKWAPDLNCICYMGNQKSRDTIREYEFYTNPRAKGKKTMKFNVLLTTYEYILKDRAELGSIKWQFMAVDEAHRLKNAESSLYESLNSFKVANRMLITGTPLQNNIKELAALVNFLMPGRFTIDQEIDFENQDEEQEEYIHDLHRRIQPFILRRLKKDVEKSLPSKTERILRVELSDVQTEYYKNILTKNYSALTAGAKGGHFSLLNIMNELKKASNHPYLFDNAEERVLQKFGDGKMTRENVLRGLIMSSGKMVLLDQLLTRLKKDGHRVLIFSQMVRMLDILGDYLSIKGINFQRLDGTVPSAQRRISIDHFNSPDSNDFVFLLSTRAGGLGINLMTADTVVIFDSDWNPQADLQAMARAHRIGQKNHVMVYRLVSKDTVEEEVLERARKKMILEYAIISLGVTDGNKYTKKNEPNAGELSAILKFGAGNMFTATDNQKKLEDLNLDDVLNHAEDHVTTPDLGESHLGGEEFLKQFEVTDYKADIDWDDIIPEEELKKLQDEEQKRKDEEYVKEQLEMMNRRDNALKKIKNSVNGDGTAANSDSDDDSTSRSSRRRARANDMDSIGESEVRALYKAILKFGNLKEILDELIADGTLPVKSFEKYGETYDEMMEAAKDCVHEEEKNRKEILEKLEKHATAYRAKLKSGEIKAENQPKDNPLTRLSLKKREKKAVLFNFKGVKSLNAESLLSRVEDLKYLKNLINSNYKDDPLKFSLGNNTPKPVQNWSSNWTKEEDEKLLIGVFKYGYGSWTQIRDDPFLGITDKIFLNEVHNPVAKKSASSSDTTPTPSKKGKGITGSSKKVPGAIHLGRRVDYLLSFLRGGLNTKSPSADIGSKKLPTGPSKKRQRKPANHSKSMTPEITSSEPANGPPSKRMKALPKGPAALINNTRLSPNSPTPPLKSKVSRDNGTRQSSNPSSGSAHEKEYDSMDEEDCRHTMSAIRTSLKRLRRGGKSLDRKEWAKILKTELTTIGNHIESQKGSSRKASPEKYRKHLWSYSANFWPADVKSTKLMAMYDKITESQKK
Sialic acid-binding Ig-like lectin 9 (Homo sapiens), sequence (Q9Y336 whole entry): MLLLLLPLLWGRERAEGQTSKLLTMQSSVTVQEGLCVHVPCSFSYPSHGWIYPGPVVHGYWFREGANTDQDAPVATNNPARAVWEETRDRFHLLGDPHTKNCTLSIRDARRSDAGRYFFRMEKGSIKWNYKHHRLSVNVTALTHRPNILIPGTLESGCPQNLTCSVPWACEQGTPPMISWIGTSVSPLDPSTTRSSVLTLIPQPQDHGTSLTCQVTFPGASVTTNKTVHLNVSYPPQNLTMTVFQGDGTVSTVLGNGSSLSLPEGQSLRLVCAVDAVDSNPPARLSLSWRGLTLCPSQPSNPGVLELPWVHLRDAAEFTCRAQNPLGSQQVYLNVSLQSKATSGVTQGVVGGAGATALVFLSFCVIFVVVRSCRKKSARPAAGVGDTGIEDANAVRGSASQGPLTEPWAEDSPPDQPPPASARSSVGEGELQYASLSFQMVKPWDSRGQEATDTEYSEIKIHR

With `O=C(c1coc(COc2cccc(F)c2)n1)N1CC[C@H](O)[C@@H](O)C1`, the Percent Effect is -4.21% in test [1]; 2.7% in test [2]; 0.202% in test [3]; 8.13% in test [4]; 1.93% in the test with Trypanosoma cruzi; 3.33% in test [5]. Also, the Percent Effect was 10.2% in test [6]; 7.51% in the test filed under Homo sapiens; 5.82% in test [7]; 9.76% in test [8]; -4.67% in test [9].

Turning to `Cn1cc(CN2CC[C@H]3OCC[C@@H](C(=O)N4CCCCO4)[C@@H]3C2)cn1`, the Percent Effect was -3.19% in [1]; 9.33% in [2]; -0.147% in test [3]; 1.18% in [4]; -0.982% in the test with Trypanosoma cruzi; -6.51% in [5]. Besides, the Percent Effect in test [6] is 11.3%; in the test listed under Homo sapiens, 6.18%; in [7], 2.12%; in [8] it was 7.69%; in test [9], -4.05%.

For `OC(COCc1ccc(Cl)cc1)CN1CCC(c2ccn[nH]2)CC1` (stereo unspecified), the Percent Effect in test [1] was -3.72%; in test [2], 20.2%; in test [3], -9.18%; in test [4], -2.48%; in the test with Trypanosoma cruzi it was 7.27%; in test [5] it was -3.04%. Besides, the Percent Effect in test [6] was 3.03%; in the test listed under Homo sapiens it was -5.57%; in test [7], 5.42%; in [8], 26.6%; in test [9], -7.16%.

For `CC(=O)NCC(=O)N1CCN(CC2CC2)c2ncccc2C1`, the Percent Effect was -4.55% in test [1]; 8% in test [2]; 8.23% in [3]; 6.27% in [4]; -0.394% in the test with Trypanosoma cruzi; -0.233% in [5]. The Percent Effect was 11% in [6]; 0.904% in the test filed under Homo sapiens; 9.57% in test [7]; 16.7% in [8]; -2.61% in test [9].

As for `CCn1cc(N2Cc3nc(N4CCOCC4)ncc3C2=O)cn1`, the Percent Effect in test [1] is -4.68%; in [2] it was 17.3%; in [3], -4.89%; in [4], 0.208%; with Trypanosoma cruzi it was 0.786%; in test [5], -9.33%. The Percent Effect was 4.44% in test [6]; -2.82% in the test filed under Homo sapiens; 2.12% in test [7]; 5.13% in test [8]; -15.2% in test [9].

Take `Cc1nc(C)n(CC2CCCN(Cc3ccc(C(N)=O)cc3)C2)n1` (stereo unspecified): the Percent Effect in test [1] was -2.97%; in test [2] it was 5.2%; in test [3], 2.61%; in [4], -0.0393%; in the test on Trypanosoma cruzi, -0.294%; in [5] it was -3.58%. Further, the Percent Effect was 5.58% in test [6]; 5.79% in the test filed under Homo sapiens; 4.76% in [7]; 11.8% in [8]; -14.8% in test [9].

As for `CCn1nc(C)c2nnn(CC(=O)Nc3c(C)cccc3C)c(=O)c21`, the Percent Effect in test [1] was -7.15%; in test [2] it was 17.3%; in [3], -10.2%; in test [4], -3.51%; in the test on Trypanosoma cruzi, 5.5%; in [5] it was -2.99%. Further, the Percent Effect was 5.73% in [6]; 4.38% in the test listed under Homo sapiens; 6.35% in [7]; 12.8% in test [8]; -16.1% in test [9].

As for `NC(=O)c1csc(C(=O)N2CCCC(n3ccnc3)C2)c1` (stereo unspecified), the Percent Effect in test [1] was -5.24%; in [2] it was 3.8%; in [3], 5.04%; in [4] it was 3%; in the test with Trypanosoma cruzi it was 2.56%; in test [5] it was 1.5%. For the same compound, the Percent Effect is 7.72% in test [6]; -1.55% in the test filed under Homo sapiens; 4.17% in test [7]; 15.2% in [8]; -9.55% in test [9].

Take `CC(=O)N1CCC(C(=O)NCCN2CCCCC2)CC1`: the Percent Effect in test [1] is -1.49%; in test [2], 9.72%; in test [3] it was -3.56%; in test [4] it was -2.74%; in the test with Trypanosoma cruzi it was 0.875%; in test [5] it was 1.77%. For the same compound, the Percent Effect in test [6] is 17.5%; in the test listed under Homo sapiens, -6.46%; in test [7], 4.21%; in test [8] it was 5.13%; in test [9], -2.32%.

Consider `CC(O)CN(CC(=O)NC(=O)NC1CC1)c1ccccc1` (stereo unspecified), for which the Percent Effect is -7.41% in [1]; 15.6% in test [2]; -2.19% in test [3]; -7.69% in [4]; -2.64% with Trypanosoma cruzi; -3.16% in test [5]. Further, the Percent Effect in [6] was 3.64%; in the test filed under Homo sapiens, 6.08%; in test [7], 5.71%; in test [8], 2.35%; in test [9], -17.8%.

As to `Cc1ccccc1CN1CCN(Cc2nccn2C)CC1`, the Percent Effect was -3.45% in test [1]; 5.41% in test [2]; -4.75% in test [3]; 4.96% in [4]; -3.3% in the test on Trypanosoma cruzi; -1.6% in test [5]. Also, the Percent Effect is 0.36% in test [6]; 16.1% in the test filed under Homo sapiens; 3.45% in [7]; 3.7% in test [8]; -1.25% in test [9].

Source of the values: ChEMBL document CHEMBL3988442, “University of Dundee, Small-Polar-MMV Screening Library” (2021).
